Source: PubChem BioAssay (NCATS)
Inconclusive results are not listed. Entries that show only a call come without a potency. Active and inactive are the calls of the source. Calls come from the whole dose curve; as a rule, active = well fitted curve in the direction sought with a large enough effect; inconclusive = small, poorly fitted or top-dose-only effect, or another doubt; inactive = no such curve, though single readings can be large; an effect the other way counts as inactive or inconclusive.

What follows are molecules tested against Metallo-beta-lactamase type 2 (Klebsiella pneumoniae) (UniProt C7C422) (assay: qHTS to identify inhibitors of the New Delhi Metallo-beta-lactamase (NDM): assay validation screen against the NCATS LOPAC Collection (AID 1794843;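 note: nitrocefin turnover by NDM-1 measured as 485 nm absorbance at plateau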)). Settings: NDM-1 enzyme, nitrocefin hydrolysis, absorbance 485 nm; series mostly up to 38.4 µM.
Procedure, shortened: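 Enzyme 2 nM final, 50 mM HEPES pH 7.0, 1 uM ZnSO4, 0.01% Tween20; cpds in DMSO, preincub w/ enzyme; + nitrocefin (50 uM stock); A485 at plateau; no-enzyme column as blank.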

Metallo-beta-lactamase type 2 (Klebsiella pneumoniae), sequence (C7C422 whole entry, looked up): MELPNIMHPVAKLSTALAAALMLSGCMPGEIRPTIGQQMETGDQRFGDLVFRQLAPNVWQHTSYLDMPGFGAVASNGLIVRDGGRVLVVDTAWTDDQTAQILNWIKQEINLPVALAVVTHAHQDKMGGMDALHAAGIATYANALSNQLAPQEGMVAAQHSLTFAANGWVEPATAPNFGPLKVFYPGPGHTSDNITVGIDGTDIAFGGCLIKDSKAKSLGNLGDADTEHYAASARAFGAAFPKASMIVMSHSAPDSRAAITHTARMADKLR

Row | SMILES | outcome
1 | COc1ccc(C(CN(C)C)C2(O)CCCCC2)cc1 (stereo not given) | inactive
2 | NCC1(CC(=O)O)CCCCC1 | inactive
3 | Cc1cccc(C)c1NC(=O)CN1CCCC1=O | inactive
4 | O=c1[nH]c2ccccc2n1CCCN1CCC(n2c(=O)[nH]c3cc(Cl)ccc32)CC1 | inactive
5 | CNCC(O)c1ccc(O)cc1 (stereo not given) | inactive
6 | Fc1ccc(C(OCCN2CCN(CCCc3ccccc3)CC2)c2ccc(F)cc2)cc1 | inactive
7 | Cn1c(CCCC(=O)O)nc2cc(N(CCCl)CCCl)ccc21 | inactive

Each molecule was assayed against Glutathione peroxidase 1 (Homo sapiens) (UniProt P07203) (assay: Primary qHTS Assay for Inhibitors of Recombinant Selenoprotein Glutathione Peroxidase 1 (GPX1) (AID 1845191; note: nearly all actives have a fitted effect of over 65% in size)). Settings: recombinant GPX1, GR-coupled NADPH fluorescence, 15 min; series mostly up to 48.8 µM.
Procedure, shortened: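 GR-coupled readout: NADPH consumption tracked by fluorescence, ex 340/em 450 nm, at t=0 and after 15 min at RT. Final mix 10 nM GPX1, 1 mM GSH, 0.5 mM CHP, 0.5 mM NADPH, 100 nM GR, 0.01% BSA, following 30 min enzyme–compound preincubation.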

Glutathione peroxidase 1 (Homo sapiens), sequence (P07203 whole entry, looked up): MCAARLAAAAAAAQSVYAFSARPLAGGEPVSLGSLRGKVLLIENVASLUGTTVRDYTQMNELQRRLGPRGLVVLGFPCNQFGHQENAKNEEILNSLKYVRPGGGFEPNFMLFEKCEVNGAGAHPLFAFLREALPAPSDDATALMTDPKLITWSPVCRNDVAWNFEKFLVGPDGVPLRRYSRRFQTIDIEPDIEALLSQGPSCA

Row | SMILES | Potency
8 | CC(C)(C)NCC(O)c1cc(Cl)c(N)c(Cl)c1 (stereo not given) | inactive
9 | COc1ccc(C(CN(C)C)C2(O)CCCCC2)cc1 (stereo not given) | inactive
10 | OCCOc1ccccc1 | inactive
11 | NCC1(CC(=O)O)CCCCC1 | inactive
12 | C[C@]12CC[C@H]3[C@@H](CCC4=CC(=O)CC[C@@H]43)[C@@H]1CC[C@@H]2OC(=O)CCc1ccccc1 | inactive
13 | COc1ccc(Cc2nccc3cc(OC)c(OC)cc23)cc1OC | inactive
14 | CCC(COC(=O)c1cc(OC)c(OC)c(OC)c1)(c1ccccc1)N(C)C (stereo not given) | inactive
15 | C=C1CC[C@@]2(O)[C@H]3Cc4ccc(O)c5c4[C@@]2(CCN3CC2CC2)[C@H]1O5 | inactive
16 | Cc1cccc(C)c1NC(=O)CN1CCCC1=O | inactive
17 | C=C1C[C@@H]2[C@H](CC[C@]3(C)C(=O)CC[C@@H]23)[C@@]2(C)C=CC(=O)C=C12 | inactive
18 | O=[N+]([O-])c1cc([As](=O)(O)O)ccc1O | inactive
19 | CCCC1CCCCN1 (stereo not given) | inactive
20 | c1ccc2c(c1)Nc1ccccc1S2 | inactive
21 | O=c1[nH]c2ccccc2n1CCCN1CCC(n2c(=O)[nH]c3cc(Cl)ccc32)CC1 | inactive
22 | Clc1ccc(COC(Cn2ccnc2)c2ccc(Cl)cc2Cl)cc1 (stereo not given) | inactive
23 | CCN(CC)C(=O)N[C@@H]1C=C2c3cccc4[nH]cc(c34)C[C@@H]2N(C)C1 | inactive
24 | Clc1ccc(CCC(Cn2ccnc2)Sc2c(Cl)cccc2Cl)cc1 (stereo not given) | inactive
25 | CNCC(O)c1ccc(O)cc1 (stereo not given) | inactive
26 | Fc1ccc(C(OCCN2CCN(CCCc3ccccc3)CC2)c2ccc(F)cc2)cc1 | inactive
27 | N[C@@H]1C[C@H]1c1ccccc1 | inactive
28 | CC(C)=CC1C(C(=O)OCc2cccc(Oc3ccccc3)c2)C1(C)C (stereo not given) | inactive
29 | CC(C)(C)CC(C)(C)c1ccc(O)cc1 | inactive
30 | CC(C)NCC(O)c1ccccc1Cl (stereo not given) | inactive
31 | CC(C)CC(N(C)C)C1(c2ccc(Cl)cc2)CCC1 (stereo not given) | inactive
32 | CCC(C(N)=O)N1CCCC1=O (stereo not given) | inactive
33 | FC(F)(F)c1cccc(C2=CCN(CCc3ccc4ccccc4c3)CC2)c1 | inactive
34 | Oc1cccc2cccnc12 | inactive
35 | Cn1c(CCCC(=O)O)nc2cc(N(CCCl)CCCl)ccc21 | inactive
